Source: PubChem BioAssay AID624273 (Broad Institute, 2012)
The campaign covered roughly 1,000 compounds. About 230 (23%) were called active. About 1% were inconclusive and are not listed. This is one part of the list. Results with a measured potency or affinity are listed apart. Values without a mark were called inactive. No rule for the calls is given here.

Target: Long-chain-fatty-acid--AMP ligase FadD28 (Mycobacterium tuberculosis (strain ATCC 25618 / H37Rv)) (UniProt P9WQ59)
Test: inhibitors of FadD28 bisubstrate probe binding, dose response, biochemical, fluorescence polarization, cherry-pick (AID 624273)
Conditions: series mostly up to 50 µM; activity change, negative = inhibition: at the top concentration

Chain of Long-chain-fatty-acid--AMP ligase FadD28 (Mycobacterium tuberculosis (strain ATCC 25618 / H37Rv)) (P9WQ59 whole entry, looked up): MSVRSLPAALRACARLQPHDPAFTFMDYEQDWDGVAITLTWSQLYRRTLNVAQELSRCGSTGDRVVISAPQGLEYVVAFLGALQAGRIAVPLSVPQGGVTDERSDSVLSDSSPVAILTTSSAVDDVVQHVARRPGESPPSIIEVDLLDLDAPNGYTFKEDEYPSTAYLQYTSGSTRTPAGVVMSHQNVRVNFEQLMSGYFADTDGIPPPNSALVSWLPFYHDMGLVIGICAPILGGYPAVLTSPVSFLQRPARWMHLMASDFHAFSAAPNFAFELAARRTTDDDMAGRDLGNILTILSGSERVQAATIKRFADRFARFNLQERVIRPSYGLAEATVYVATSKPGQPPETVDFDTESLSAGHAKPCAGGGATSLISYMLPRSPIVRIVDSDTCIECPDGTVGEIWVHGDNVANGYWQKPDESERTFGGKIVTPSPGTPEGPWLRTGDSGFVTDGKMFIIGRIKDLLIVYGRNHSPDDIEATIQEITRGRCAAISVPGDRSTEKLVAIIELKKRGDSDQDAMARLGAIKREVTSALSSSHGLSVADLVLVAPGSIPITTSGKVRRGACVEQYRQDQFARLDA

| SMILES | activity change, negative = inhibition |
| --- | --- |
| Cc1ccc(S(=O)(=O)N(C)C)cc1NC(=O)CSc1nnnn1-c1ccc(O)cc1 | -14.5% |
| CC1(C)Cc2nc3oc4c(NCc5ccccc5)ncnc4c3cc2CO1 | -2.72% |
| CCN=c1scc(C)n1/N=C/c1cc(Br)c(O)c(Br)c1 | -4.09% |
| O=C(CSc1ncn[nH]1)Nc1ccc(S(=O)(=O)Nc2ncccn2)cc1 | -3.33% |
| O=C(CSc1ccc(Br)c2cccc(Cl)c12)Nc1ccc(S(=O)(=O)Nc2nccs2)cc1 | -15.1% |
| COc1ccccc1[C@@H]1C(c2cccc(C)c2)=NN(c2ccccc2)[C@H]1C(=O)N1CCOC1=O | 0.248% |
| COc1ccccc1COC(=O)c1cccc(S(=O)(=O)N2CCCC2)c1 | -0.209% |
| O=c1cc(CN2CCc3ccccc32)c2ccc(O)cc2o1 | -8.7% |
| O=C(O)Cc1ccc2c(c1)N(S(=O)(=O)c1cccs1)CC(C(=O)O)O2 (stereo unspecified) | -14.2% |
| OCCN1CCN(c2ncnc3c2ncn3[C@H]2CN(Cc3ccncc3)C[C@@H](CO)O2)CC1 | -2.24% |
| COc1ccc(CCNC(=O)CN(c2ccc(C)cc2)S(=O)(=O)c2c(C)noc2C)cc1OC | -2.72% |
| Nc1ccc2c(c1)[nH]c(=O)c1cc(N)ccc12 | -0.111% |
| NS(=O)(=O)c1cccc(NS(=O)(=O)c2ccc(/C=C/C(=O)OCC(=O)c3ccccc3)cc2)c1 | -0.888% |
| O=[N+]([O-])c1cc(S(=O)(=O)Nc2cccc(C(F)(F)F)c2)ccc1-n1nnc2ccccc21 | -21.8% |
| CC(=O)Nc1ccc(S(=O)(=O)NC2=C(N3CCN(c4ccc(F)cc4)CC3)C(=O)c3ccccc3C2=O)cc1 | -18.6% |
| Cc1cc(NS(=O)(=O)c2ccc(NC(=O)Cc3ccccc3)cc2)nc(C)n1 | -4.8% |
| COc1ccccc1NS(=O)(=O)c1cccc(NC(=O)Nc2cccc(Cl)c2)c1 | -3.21% |
| O=C1C(Cl)=C(NCCN2CCOCC2)C(=O)c2ccccc21 | -8.82% |
| O=C(NN=C1CCCC1)c1cc(Cl)cc(Cl)c1O | -17.8% |
| N#Cc1cc2c(nc1SCc1ccc(Cl)nc1)CCCCC2 | -3.38% |
| Cc1ccc2oc(C(=O)N3CCCCCC3)c(C)c2c1 | 0.038% |
| O=C(CSc1ccccn1)N1CCN(S(=O)(=O)c2ccc(Cl)cc2)CC1 | -7.31% |
| Cc1ccnc(NC(=O)CCC(=O)N(CC(=O)NCC2CCCO2)Cc2ccc(F)cc2)c1 (stereo unspecified) | -1.94% |
| Cc1cc[n+](CC(=O)c2cc3ccccc3oc2=O)cc1 | -3.16% |
| O=C1NC(=O)N(Cc2ccc(F)cc2)C(=O)/C1=C\c1ccoc1 | -9.04% |
| COc1ccc(C(=O)N/N=C2\SCC(=O)N2Cc2ccc3c(c2)OCO3)c(OC)c1 | -23.6% |

| SMILES | activity change, negative = inhibition |
| --- | --- |
| CCNC(=S)N1CCN(CC(=O)Nc2ccc(Br)cc2)CC1 | 15% |
| Nc1ccccc1/C=N\N=C/c1ccccc1N | -5.39% |
| COc1ccc(CCNC(=O)CCNC(=O)N2CC(=O)Nc3ccccc32)cc1 | -1.19% |
| CN(C)C1(c2nnnn2-c2ccc(Cl)cc2)CCCCC1 | -6.34% |
| N#Cc1c(C#N)c(-c2ccccc2)n(-c2ccc(C(=O)O)cc2)c1N | -2.68% |
| O=C(c1[nH]c(C(F)(F)F)nc1-c1ccccc1)N1CCN(c2ccccn2)CC1 | -6.13% |
| CC(=O)Nc1ccc(/C=N\NC(=O)CNS(=O)(=O)c2ccc([N+](=O)[O-])cc2)cc1 | -16.2% |
| COc1ccc(/C=C/C(=O)N2CC(C)OC(C)C2)cc1OC (stereo unspecified) | -2.82% |
| COC(=O)CSc1nnc(CNC(=O)c2cc(OC)cc(OC)c2)n1-c1ccc(F)cc1 | 49.8% |
| O=c1[nH]c(=S)[nH]c2c1C(c1ccc(Br)cc1)c1c([nH]c(=S)[nH]c1=O)O2 | -8.68% |
| O=C(OCC(=O)N1CCCC1)c1cccs1 | -3.69% |
| O=C1NCCN(C(=O)CCc2nnc(-c3ccsc3)o2)C1c1ccc(F)cc1 (stereo unspecified) | -10.6% |
| COc1ccc(C2(CNC(=O)c3ccc(OC)c([N+](=O)[O-])c3)CCCCC2)cc1OC | -1.23% |
| Cc1ccc(-c2nn(-c3ccccc3)cc2/C=C2\SC(=S)N(CCCCCC(=O)O)C2=O)o1 | 46.1% |
| O=C(O)CCCN1C(=O)/C(=C/c2ccc(-c3nc4ccccc4s3)o2)SC1=S | -4.59% |
| CC1(c2ccc(OC(F)F)cc2)NC(=O)N(CC(=O)Nc2ccc3[nH]c(=O)[nH]c3c2)C1=O (stereo unspecified) | -3.88% |
| CC(C)CNC(=O)c1cc(S(=O)(=O)N2CCOCC2)ccc1N1CCCC1 | -5.51% |
| Cc1ccc(NS(=O)(=O)c2ccc(NC(=O)CN(c3cc([N+](=O)[O-])ccc3C)S(C)(=O)=O)cc2)c(C)c1 | -0.627% |
| Cc1ccccc1-c1cc2nc(NCc3ccccc3)n(C)c(=O)c2s1 | 10.3% |
| COC(=O)Cc1cc(=O)n(-c2nc3ccccc3s2)[nH]1 | -9.29% |
| O=C(/C=C/c1ccco1)Nc1sc2c(c1C(=O)O)CCC2 | 0.459% |
| CC(=O)Nc1ccc(NC(=O)CSc2nc3nc(C)cc(C)c3c(=O)[nH]2)cc1 | -2.41% |
| COc1ccc(-n2nnnc2SCC(=O)c2ccc(O)c(O)c2)cc1 | -12.5% |
| CCC(=O)Nc1cccc(-n2nnnc2SCC(=O)c2ccc(C)c(C)c2)c1 | -13% |
| CCOc1ccccc1NC(=O)CN(C)S(=O)(=O)c1cnc[nH]1 | -5.79% |
| Cc1cc(SCNC(=O)c2ccccc2)nc(C(C)C)n1 | -7.43% |

| SMILES | activity change, negative = inhibition |
| --- | --- |
| COc1ccc(C(C(=O)NC2CCCCC2)N(C(=O)c2sc(C)nc2C)c2ccc(OC)cc2)cc1 (stereo unspecified) | 9.21% |
| Cc1c(Cc2ccc3c(c2)OCO3)sc(NC(=O)c2ccc3ccccc3c2)c1C(N)=O | -7.43% |
| CCOC(=O)CNC(=O)Cn1cnc2c(cnn2-c2ccc(C)cc2)c1=O | -4.81% |
| O=c1c2ccccc2c(-c2ccc(O)cc2)nn1-c1cccc(C(F)(F)F)c1 | 4.72% |
| CC(C)CN(C(=O)c1ccc(-n2cncn2)c([N+](=O)[O-])c1)C1CCS(=O)(=O)C1 (stereo unspecified) | -8.25% |
| C/C(Cl)=C\Cn1c(O)c(N=O)c2ccccc21 | 3.06% |
| CC(=O)N1CC2(C)CN(C(C)=O)CC(C)(C1)C2=O | -4.73% |
| O=C1ON=C(c2cccc([N+](=O)[O-])c2)/C1=C/c1ccc(O)cc1 | -19.1% |
| Cc1ccc(-n2cccc2/C=C2/NC(=O)N(CC(=O)Nc3cccc(C)c3)C2=O)cc1 | -3.09% |
| O=C(O)CC1S/C(=N/N=C/c2ccc(-c3ccc(Cl)c([N+](=O)[O-])c3)o2)NC1=O (stereo unspecified) | -14.3% |
| COCCNC(=O)C1CCC(CNS(=O)(=O)c2ccc3c(c2)CC(C)N3C(=O)C2CC2)CC1 (stereo unspecified) | -4.61% |
| COc1ccc(N/C=C(\C2OC(=O)c3ccccc32)[N+](=O)[O-])cc1 (stereo unspecified) | -6.01% |
| CCOc1cc(C2C(C(=O)OC(C)C)=C(C)N=C3SCCC(=O)N32)ccc1OC(C)=O (stereo unspecified) | 0.929% |
| c1ccc2c(C[C@@H]3CNCCN3CC3CCCCC3)cccc2c1 | 11.1% |
| COC(=O)CSc1nc2ccccc2nc1SCC(=O)OC | -3.98% |
| O=[N+]([O-])c1ccc(OCCn2cncn2)cc1 | -11.1% |
| COC(=O)c1ccc(Cl)c(NS(=O)(=O)c2ccc3c(c2)OCCO3)c1 | -4.88% |
| Cc1cc(C)n(CCN(C)C(=O)CCc2nnc(-c3ccc4c(c3)OCO4)o2)n1 | -9.68% |
| CN(C)C=NCCn1c(N2CCOCC2)nc2c1c(=O)n(C)c(=O)n2C | -6.64% |
| O=C(O)CN1CCN(Cc2ccccc2F)C1=O | -2.23% |
| C=CCn1c(SCC(N)=O)nnc1-c1cnccn1 | -1.85% |
| CCOC(=O)c1nc(NCc2cccnc2)c2ccccc2n1 | 1.8% |
| Cc1ccc(S(=O)(=O)N(CC(=O)Nc2cc(C)ccc2C)C(=O)N2CCN(C)CC2)cc1 | -11.5% |
| CN(CC(=O)Nc1ccc(Cl)c(C(F)(F)F)c1)C(=O)c1cccnc1Sc1ccccc1 | 4.04% |
| O=C(O)c1c(C(=O)O)c(-c2ccc(Br)cc2)n2c1CSC2 | -0.118% |
| CCCC1SCC(C)(C)NC1=O (stereo unspecified) | -1.99% |

| SMILES | activity change, negative = inhibition |
| --- | --- |
| Cc1cc(S(=O)(=O)Nc2c(NC3CCCCC3)c3ccccc3oc2=O)ccc1F | -1.83% |
| CCCCC(=O)OCC(=O)C1(O)Cc2c(O)c3c(c(O)c2C(OC2CC(NC(=O)C(F)(F)F)C(O)C(C)O2)C1)C(=O)c1c(OC)cccc1C3=O (stereo unspecified) | -20.8% |
| CN(Cc1cn(-c2ccccc2)nc1-c1ccc(F)cc1)C(=O)CCC(=O)O | -1.47% |
| CCC(C)/C=C(C)/C=C/C1=CC2=C(Cl)C(=O)C(C)(OC(C)=O)C(=O)C2=CO1 (stereo unspecified) | 0.929% |
| CCC1CCc2c(sc(NC(=O)CSc3nc(-c4ccco4)cc(C(F)(F)F)n3)c2C#N)C1 (stereo unspecified) | -1.63% |
| N#Cc1c(NC(=O)c2cccc(S(=O)(=O)Nc3ccc(C(=O)O)cc3)c2)sc2c1CCCC2 | -3.44% |
| COC1(OC)N=C(N)C2(C#N)C(c3ccc(F)cc3)C12C#N (stereo unspecified) | -8.68% |
| CCCN(CC(=O)Nc1ccccc1C)C(=O)CCl | 0.101% |
| O=C(CCc1nc2ccccc2c(=O)[nH]1)NCc1ccco1 | -2.48% |
| Nc1ccc(Cc2ccc(N)c(C(=O)O)c2)cc1C(=O)O | -2.36% |
| O=C(O)Cc1csc(-c2ccccc2)n1 | -7.8% |
| CCN(CC)c1nc2n(c(=O)n1)CCO2 | -1.97% |
| CC(C)(C)c1ccc(Cn2nnc3c(=O)[nH]c(C4CCCN(C(=O)c5ccco5)C4)nc32)cc1 (stereo unspecified) | -8.56% |
| O=[N+]([O-])c1cc(Cl)ccc1Nc1ccccc1 | -3.83% |
| Cn1nc([N+](=O)[O-])c(C(C#N)c2nc3ccccc3n2C)c(Cl)c1=O (stereo unspecified) | -23.1% |
| CCOC(OCC)c1nc(N)[nH]c(=O)c1CCCCc1ccccc1 | -1.57% |
| Cn1c(=O)c2c(ncn2CC(=O)N/N=C/c2ccc(Br)s2)n(C)c1=O | 1.7% |
| COc1ccc(NC(=O)Nc2c(O)ccc3ccccc23)cc1 | -0.573% |
| CCN(CC)S(=O)(=O)c1ccc(NC(=O)COC(=O)c2cc(S(=O)(=O)Nc3ccc(OC)cc3)ccc2O)cc1 | 0.508% |
| Cc1[nH]n(-c2ccccc2)c(=O)c1N=Nc1c(Cl)cccc1Cl | -38.3% |
| Cc1ccc(-n2cc(CNC(C)Cn3cncn3)c(-c3ccc(F)cc3)n2)cc1 (stereo unspecified) | 1.98% |
| Cc1cccc(CN2C(=O)N/C(=C/c3cc(C)n(-c4cc(C)ccn4)c3C)C2=O)c1 | -9.35% |
| O=C(O)CCC(=O)NC1CCCCC1 | -7.09% |
